Measured values taken from PubChem BioAssay (EPA / NIEHS).
Several values for one entry are separate records, joined by “and”; a condition that tells them apart may be missing. Equal entries are not always repeated. The source holds several records for some structures; these can differ, active in one and inactive in another. Activity calls are given as the source filed them. The calls were made as follows: active = hit-call score of the fitted dose curve at least 0.9, where 1 is the maximum; inactive = score below 0.9.

What follows are compounds tested on Plasminogen activator inhibitor-1 (PAI1), SERPINE1 (gene 5054) (assay: BSK_hDFCGF_PAI1: BioMAP Diversity Plus: hDFCGF Assay for Plasminogen activator inhibitor-1 (PAI1) Biomarker Activity (AID 2283066)). Conditions: primary human foreskin fibroblasts; actives raise or lower the signal.
Experimental: BSK_hDFCGF is a cell-based, multiplexed-readout assay that uses foreskin fibroblast, a human skin primary cell, with measurements taken at 24 hours after chemical dosing in a 96-well plate.BSK_hDFCGF_PAI1 is an assay component measured in the BSK_hDFCGF assay. It measures PAI-1 antibody related to regulation of gene expression using ELISA technology.Data from the assay component BSK_hDFCGF_PAI1 was analyzed into 1 assay endpoint. This assay endpoint, BSK_hDFCGF_PAI1, was analyzed with bidirectional fitting relative to DMSO as the negative control and baseline of activity. Using a type of binding reporter, gain or loss-of-signal activity can be used to understand changes in the signaling as they relate to the gene SERPINE1. Furthermore, this assay endpoint can be referred to as a primary readout, because this assay has produced multiple assay endpoints where this one serves a signaling function. To generalize the intended target to other relatable targets, this assay endpoint is annotated to the cytokine intended target family, where the subfamily is plasmogen activator inhibitor.
The levels of cell surface (or secreted, indicated by the prefix "s") biomarker endpoints were measured by ELISA. Overt cytotoxicity to cells in confluent adherent cultures (all systems other than the BT system) was assessed by measuring total protein levels using sulforhodamine B (SRB) staining in parallel cultures at the time of biomarker measurements, indicated as SRB endpoints. For proliferation assays for adherent cell types, individual cell types are cultured at sub-confluence and relative cell numbers quantified by SRB staining at time points optimized for each system (48 h: 3C and CASM3C systems; 72 h: BT and HDF3CGF systems; 96 h: SAg system). SRB was performed by staining cells with 0.1% SRB after fixation with 10% TCA and reading wells at 560 nm.Viability and proliferation of PBMC (T cells) was quantified by Alamar Blue reduction for the SAg and BT systems. For PBMC viability (referred to as PBMC Cytotoxicity within the assay endpoint names), cells were plated (75,000/well in a 96-well plate) and then chemical samples added for 1 h before addition of activators, SEB and TSST-1 (20 ng/mL final concentration each). Cells were incubated for 90 h. Then, Alamar Blue (20 uL/well) (Invitrogen, Cat DAL1100) was added for 6 h, and the plates were read with a fluorescence microplate reader at 546/580 nm (excitation/emission). For PBMC proliferation, cells were plated and activated as above but incubated for only 16 h prior to addition of Alamar Blue. Plates were read after 6 h.
For `O=C(O)COc1nc(Cl)c(Cl)cc1Cl`, the outcome was “inactive”. In the case of `O=C(O)c1nc(Cl)ccc1Cl`, the outcome is reported as “inactive”. With `C#CCOS(=O)OC1CCCCC1Oc1ccc(C(C)(C)C)cc1` (stereo not given) the AC50 was 5.14 µM (active). With `COC(=O)N(OC)c1ccccc1COc1ccn(-c2ccc(Cl)cc2)n1` the AC50 was 2.46 µM (active). For `CCNc1nc(Cl)nc(NCC)n1`, the outcome was “inactive”. In the case of `COc1cnc(OC)n2nc(NS(=O)(=O)c3c(OCC(F)F)cccc3C(F)(F)F)nc12`, the outcome is reported as “inactive”. For `CCCN(CCC)c1c([N+](=O)[O-])cc(S(N)(=O)=O)cc1[N+](=O)[O-]`, the outcome was “inactive” and the AC50 was 21.1 µM (active) and 21.6 µM (active). With `O=C(Nc1ccccc1)Nc1ccnc(Cl)c1` the outcome was “inactive”. `COc1ccc(C(c2ccc(OC)cc2)C(Cl)(Cl)Cl)cc1` was tested, and the AC50 was 14.7 µM (active). `CCCCOC(=O)c1ccccc1C(=O)OCCCC` was tested, and the outcome was “inactive”. With `CCCCC(CC)COC(=O)c1ccccc1C(=O)OCC(CC)CCCC` (stereo not given) the outcome was “inactive”. With `CC(C)(C)c1ccc(CSc2cnn(C(C)(C)C)c(=O)c2Cl)cc1` the outcome was “inactive”. `CCNc1nc(Cl)nc(NC(C)C)n1` was tested, and the outcome was “inactive”. In the case of `CC(C)C1(C)N=C(c2nc3ccccc3cc2C(=O)O)NC1=O` (stereo not given), the outcome is reported as “inactive”. In the case of `C=CCC1=C(C)[C@@H](OC(=O)[C@@H]2[C@@H](C=C(C)C)C2(C)C)CC1=O`, the AC50 is reported as 36.6 µM (active). In the case of `COc1nc(C)nc(NC(=O)NS(=O)(=O)c2ccccc2Cl)n1`, the outcome is reported as “inactive”. In the case of `CCOc1cc(Oc2ccc(C(F)(F)F)cc2Cl)ccc1[N+](=O)[O-]`, the AC50 is reported as 5.49 µM (active). With `Cc1c(F)c(F)c(COC(=O)C2C(/C=C(\Cl)C(F)(F)F)C2(C)C)c(F)c1F` (stereo not given) the outcome was “inactive”. `CCON=C(CC)C1=C(O)CC(c2c(C)cc(C)cc2C)CC1=O` (stereo not given) was tested, and the outcome was “inactive”. With `COc1nc(C)nc(NC(=O)NS(=O)(=O)c2ccccc2CCC(F)(F)F)n1` the outcome was “inactive”. For `CN(C)C(=S)SSC(=S)N(C)C`, the AC50 was 5.64 µM (active). `CCOP(=S)(OCC)SCn1c(=O)oc2cc(Cl)ccc21` was tested, and the AC50 was 13.8 µM (active). `CC1COC(Cn2cncn2)(c2ccc(Oc3ccc(Cl)cc3)cc2Cl)O1` (stereo not given) was tested, and the AC50 was 32.1 µM (active). For `CS/C(C)=N/OC(=O)N(C)SN(C)C(=O)O/N=C(\C)SC`, the AC50 was 12 µM (active). In the case of `N#Cc1nn(-c2c(Cl)cc(C(F)(F)F)cc2Cl)c(N)c1S(=O)C(F)(F)F` (stereo not given), the outcome is reported as “inactive”. With `COP(=S)(OC)Oc1nc(Cl)c(Cl)cc1Cl` the outcome was “inactive”. `CCCC1COC(Cn2cncn2)(c2ccc(Cl)cc2Cl)O1` (stereo not given) was tested, and the outcome was “inactive”. For `CC(Oc1ccc(Cl)cc1Cl)C(=O)O` (stereo not given), the outcome was “inactive”. For `Oc1ccccc1-c1ccccc1`, the outcome was “inactive”. With `COC(=O)C=C(C)OP(=O)(OC)OC` the outcome was “inactive”. `CNC(=S)S` was tested, and the outcome was “inactive”. `Fc1ccc(Oc2ccnc3cc(Cl)cc(Cl)c23)cc1` was tested, and the AC50 was 18 µM (active). `N#Cc1cc(Br)c(O)c(Br)c1` was tested, and the outcome was “inactive”. For `CCOC(=O)CC(SP(=S)(OC)OC)C(=O)OCC` (stereo not given), the outcome was “inactive”. With `Cc1cc(Cl)ccc1OCC(=O)O` the outcome was “inactive”. In the case of `C=CCC1=C(C)C(OC(=O)C2C(C=C(C)C)C2(C)C)CC1=O` (stereo not given), the AC50 is reported as 30.4 µM (active) and 38.4 µM (active) and 38.8 µM (active). For `CON(C)C(=O)Nc1ccc(Cl)c(Cl)c1`, the outcome was “inactive”. With `CCCCNC(=O)n1c(NC(=O)OC)nc2ccccc21` the outcome was “inactive”. In the case of `CCOC(=O)C(Cl)Cc1cc(-n2nc(C)n(C(F)F)c2=O)c(F)cc1Cl` (stereo not given), the outcome is reported as “inactive”.
